Shown are actives, neighbours in structure and some others; about 21% of the full set was active somewhere.
Shiga inhibitor: blocks Shiga toxin action in Vero cells | Vero cells, Shiga toxin protein synthesis inhibition reporter | inhibition, % at 38.7 µM | 9.2% of 290,000 active | AID 2315; in the data active means inhibition mostly above about 28%, no sharp cut-off; inactive means mostly below about 43%
Pf growth 48h: P. falciparum growth inhibition at 48 hours (one generation); Potency, µM (series often up to 28.7 µM), actives largely listed as inhibitors; AID 504832; 5.9% of 310,000 active; P. falciparum luciferase growth in erythrocytes, 48 h
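Cell-based growth assay: transgenic P. falciparum expressing firefly luciferase, cultured in red cells within RPMI 1640 containing 0.5% w/v Albumax, 24 mM bicarbonate and gentamycin. A drop in luciferase activity indicates inhibition.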
HCMV inh: inhibitors of human cytomegalovirus | 4.5% of 410,000 active | HFF cells, HCMV-luciferase reporter, 72 h; stronger effect = lower value | activity change, negative = inhibition, % at 57.5 µM; in the data active means activity change below about -60%; inconclusive means no clear call, values can overlap the other calls; inactive means above about -39%
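Screen run at 2 compound doses on HFFs infected with reporter HCMV, MOI 1 PFU/cell. Luciferase activity from cell lysates at 72 h post infection gave inhibition relative to buffer-only and Salinomycin wells.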
HCV inhibitor: HCV inhibition | AID 651820 | Potency, µM (top dose mostly 41.8 µM), most hits filed as inhibitors | 3.4% of 340,000 active | Huh7.5.1 HCVcc-Cre infection, luciferase reporter, 44 h
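After 44 h co-culture of compound, cells and HCVcc-Cre (~0.5 moi), substrate is added for 15 min at room temperature and luciferase measured over 15 sec. Cells were seeded at 1,000/well and pre-cultured 4 h.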
Pf growth 96h: P. falciparum growth inhibition at 96 hours. Potency, µM (series often up to 28.7 µM), actives largely listed as inhibitors. P. falciparum luciferase reporter growth, 96 h. 6.9% of 320,000 active
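Infected RBCs, 2% Hct / 0.05% parasitemia final; luciferase-reporter P. falciparum; cpd 96 h, 37 C, 5% CO2; luciferase detection reagent; luminescence.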
CHX counter: affects cycloheximide protein synthesis inhibition readout, counter-screen; 12% of 300,000 active; cell reporter, cycloheximide protein synthesis inhibition counterscreen; AID 2314; max response, %; in the data active means max response mostly above about 13%, no sharp cut-off; inactive means mostly below about 14%; further: read at 38.3 µM for the half of the compounds with a filed dose
Large screens that a line does not name were inactive. Unless noted, the call rests on the fitted dose curve; in most records, active means well fitted inhibition curve with a large enough effect; inconclusive means small, poorly fitted or top-dose-only effect, or another doubt; inactive means no such curve, though single readings can be large or run the other way.

c1coc(CNc2ncnc3nc[nH]c23)c1	HCV inhibitor inconclusive, Pf growth 96h 9.3µM
COc1cccc(NC(=S)N(CCc2ccc(OC)c(OC)c2)Cc2ccccn2)c1	Pf growth 48h inconclusive, Pf growth 96h inconclusive
O=C(CC(c1ccccc1)c1cc(Br)ccc1O)N1CCCCC1 (configuration not stated)	Pf growth 48h 13µM, Pf growth 96h inconclusive
NCCCC[C@H](NC(=O)[C@H](Cc1c[nH]c2ccccc12)NC(=O)[C@H](CC(=O)O)NC(=O)[C@H](Cc1cnc[nH]1)NC(=O)[C@H](CO)NC(=O)[C@H](Cc1c[nH]c2ccccc12)NC(=O)[C@H](Cc1cnc[nH]1)NC(=O)[C@@H]1CCC(=O)N1)C(=O)N1CCC[C@H]1C(=O)NCC(N)=O	none (no result: Pf growth 48h, HCMV inh, HCV inhibitor, Pf growth 96h)
O=C(O)C1Oc2ccccc2C1c1ccccc1 (configuration not stated)	none (no result: Shiga inhibitor, Pf growth 48h, Pf growth 96h, CHX counter)
O=C(NC1CCCN(Cc2ccc(Cl)cc2)C1)c1c(F)ccc(F)c1F (configuration not stated)	Pf growth 96h 4.65µM
Cc1ccc(-n2ncc3c2CC(C)(C)CC3NC(=O)CCN2CCCCC2=O)cc1 (configuration not stated)	none
CC(=O)c1ccc(C(=O)NC2CCCN(Cc3ccc(Cl)cc3)C2)s1 (configuration not stated)	Pf growth 96h inconclusive (no result: HCV inhibitor)
O=C(Nc1ccccc1)c1nc[nH]c1C(=O)N1CCN(c2ccccc2)CC1	HCMV inh inconclusive, Pf growth 96h inconclusive (no result: Shiga inhibitor, CHX counter)
Cc1ccc(S(=O)(=O)Nc2ccc(C(=O)N3CCN(c4ccccc4O)CC3)cc2)cc1[N+](=O)[O-]	Pf growth 48h 15µM (no result: Shiga inhibitor, CHX counter)
Clc1ccc(SCCn2ccnc2)cc1	Pf growth 96h 13µM
O=C1/C(=C/c2ccncc2)N=C2CCCCCN12	none
CCCCNS(=O)(=O)c1ccc2nc(SCC(N)=O)[nH]c2c1	none
O=C(N=C1SC2CS(=O)(=O)CC2N1c1ccc(F)cc1)C1CC1 (configuration not stated)	none
O=C(OCc1ccccc1)N1CCC2CC1c1ccc(-c3cccc(F)c3)cc12 (configuration not stated)	none (no result: Shiga inhibitor, Pf growth 48h, HCV inhibitor, Pf growth 96h, CHX counter)
Cc1ccccc1C(=O)NCC(=O)OC(C)C(=O)NC(C)CCc1ccccc1 (configuration not stated)	Pf growth 48h inconclusive, Pf growth 96h 11.7µM (no result: Shiga inhibitor, CHX counter)
Nc1nc(Nc2ccc(Cl)cc2)nc(NCc2ccco2)c1[N+](=O)[O-]	Shiga inhibitor 84, Pf growth 48h inconclusive, HCV inhibitor inconclusive, Pf growth 96h inconclusive, CHX counter 48
CN(C)CCCn1c(NCc2ccc3c(c2)OCO3)nc2ccccc21	HCV inhibitor inconclusive (no result: Pf growth 48h)
N#Cc1nc(Nc2cccc(Cl)c2)c2ncn(C3CCCC3)c2n1	HCMV inh -87.0, Pf growth 96h inconclusive (no result: Shiga inhibitor, HCV inhibitor, CHX counter)
S=C(Nc1ccccc1Cl)NC1CCCCCC1	Shiga inhibitor 63, HCMV inh inconclusive, CHX counter 18
CCN1C(=O)N[C@@H](c2ccccc2)C1=O	none (no result: Shiga inhibitor, HCMV inh, HCV inhibitor, CHX counter)
N#CC(CO)(Cc1ccc(OC(F)F)cc1)c1nc2ccccc2[nH]1 (configuration not stated)	Shiga inhibitor 40, HCV inhibitor inconclusive, Pf growth 96h inconclusive, CHX counter 23
C/C(CCc1ccccc1)=N\NC(=S)NCCc1ccccc1	Pf growth 48h inconclusive, Pf growth 96h inconclusive
Cc1cc(C)c(C#N)c(N2CCN(C(=O)C3COc4ccccc4O3)CC2)n1 (configuration not stated)	Pf growth 48h inconclusive, HCV inhibitor inconclusive (no result: Shiga inhibitor, CHX counter)
COc1ccc(NC(C)=O)cc1NC(=O)c1cccc(S(=O)(=O)N2CCc3ccccc32)c1	Pf growth 48h 13µM, HCV inhibitor 10µM, Pf growth 96h inconclusive (no result: Shiga inhibitor, CHX counter)
Cc1ccc(-c2nc(CS(=O)CC(=O)N3CCN(c4ccc(Cl)cc4)CC3)c(C)o2)cc1 (configuration not stated)	HCMV inh -71 (no result: Shiga inhibitor, Pf growth 48h, HCV inhibitor, Pf growth 96h, CHX counter)
CCCCNC(=O)c1ccc2c(c1)N(Cc1ccc(F)cc1)C(=O)c1ccccc1S2=O (configuration not stated)	none (no result: Shiga inhibitor, Pf growth 48h, HCV inhibitor, Pf growth 96h, CHX counter)
CC(C)C[C@H](NC(=O)N1CCn2c1nc1ccccc12)C(=O)N[C@@H](Cc1ccccc1)C(=O)O	none
Cc1ccc(-c2nc(CS(=O)CC(=O)N3CCN(c4ccccc4)CC3)c(C)o2)cc1 (configuration not stated)	HCMV inh inconclusive, HCV inhibitor inconclusive
C=CCn1c(O)c(N=NC(=S)Nc2ccccc2F)c2cc(S(=O)(=O)N3CCOCC3)ccc21	Pf growth 48h 6.6µM, HCMV inh -70, HCV inhibitor inconclusive
COc1ccc(N2CCN(C(=O)COCc3cc(-c4ccc5c(c4)OCO5)on3)CC2)cc1	Pf growth 96h inconclusive
O=C(Cc1nc2ccccc2s1)c1ccc(O)cc1O	Shiga inhibitor 65, Pf growth 48h inconclusive, CHX counter 41 (no result: HCMV inh)
Cc1ccccc1Nc1cc(C(=O)NC2CCCC2)c2ccccc2n1	none (no result: Shiga inhibitor, Pf growth 48h, HCV inhibitor, Pf growth 96h, CHX counter)
CNC(=S)NCCCc1ccccc1	Pf growth 96h 5.2µM
COc1ccc(-c2c(O)c3cc(O)cc(O)c3oc2=O)cc1	Shiga inhibitor 71, CHX counter 44 (no result: Pf growth 48h, HCMV inh, HCV inhibitor, Pf growth 96h)
CCCCN(CC)C(=O)c1cc2cc3ccc(OC)cc3nc2o1	Shiga inhibitor 80, Pf growth 48h 12µM, HCV inhibitor inconclusive, Pf growth 96h 5.2µM, CHX counter 27
CCc1ccc(N/C(SC)=C(/C#N)C(N)=O)cc1	none
CCCCS/C(=C(/C#N)C(N)=O)c1cc2c([nH]1)CCCC2	Pf growth 48h 2.9µM, HCMV inh -63 (no result: Pf growth 96h)
O=C(CSc1nc2ccsc2c(=O)n1NC(=O)c1ccccc1)NCc1ccco1	none
Cc1cc(Cl)ccc1OCC(=O)N(Cc1sccc1C)C1CCS(=O)(=O)C1 (configuration not stated)	none (no result: Shiga inhibitor, Pf growth 48h, HCV inhibitor, Pf growth 96h, CHX counter)
CC(NC(=O)CSc1nc2c(c(C(F)(F)F)n1)CCc1ccccc1-2)c1ccccc1 (configuration not stated)	Pf growth 48h 7.38µM, HCMV inh inconclusive, HCV inhibitor 12.6µM
Cn1c(=O)c2c(SCC(=O)Nc3ccc4c(c3)OCCO4)nc(CC(C)(C)C)nc2n(C)c1=O	HCMV inh -64.0, Pf growth 96h inconclusive
CCOC(=O)N1CCC(NC(=O)c2ccc3c(c2)N(Cc2ccc(F)cc2)CCS3)CC1	Pf growth 48h 4.65µM, HCV inhibitor 17.8µM, Pf growth 96h inconclusive
CCOc1cc(-c2nc(-c3ccccc3)c(-c3cc([N+](=O)[O-])ccc3C)[nH]2)ccc1O	Pf growth 48h inconclusive, HCMV inh -82.2, HCV inhibitor inconclusive, Pf growth 96h inconclusive
CC(C)(C)OC1NS(=O)(=O)OCC1NCOC(Cl)(Cl)Cl (configuration not stated)	none
CC(C)CCNC(=O)c1ccc(Cn2c(SCC(=O)NC(C)C)nc3ccccc3c2=O)cc1	none (no result: Shiga inhibitor, Pf growth 48h, HCV inhibitor, Pf growth 96h, CHX counter)
COc1ccc(NC(=O)c2ccc3c(=O)n4nc(Nc5cccc(Cl)c5C)sc4nc3c2)cc1	none (no result: Shiga inhibitor, Pf growth 48h, HCV inhibitor, Pf growth 96h, CHX counter)
COc1ccc(NC(=O)CCCn2c(=S)[nH]c3ccccc3c2=O)cc1	HCV inhibitor inconclusive, Pf growth 96h inconclusive
COC(=O)c1ccccc1NC(=O)CNC(=O)c1ccc(OC)cc1	HCMV inh active, Pf growth 96h inconclusive
